# From ChEMBL document CHEMBL3988442, “University of Dundee, Small-Polar-MMV Screening Library” (2021)
# Among all 66,000 compounds or so, about 960 (1.5%) showed an effect of 50% or more. The entries come from a sample that favours strong results as a whole.
# Test system: Trypanosoma brucei
# Test: Trypanosoma brucei 72 hour study
# Type: functional, organism-based
# Design: scale not given: in the data most compounds retested in dose-response had high values
smiles,measurement,setting,value
CC(C)(C)c1nc(CNC(=O)N2CCc3ccccc3C2CO)no1 (stereo not given),Percent Effect,"30.3 µM, […]",6.013%
Cc1cc(C(=O)N2CCOC(c3nc(C(C)C)n[nH]3)C2)c(C)s1 (stereo not given),Percent Effect,"30.3 µM, […]",17.14%
CC(C)(CO)Nc1cc(-c2cn[nH]c2)ncn1.Cl,Percent Effect,"30.3 µM, […]",-11.12%
Cc1cc(-c2cnc(N3CCCC(C)C3)nc2-c2cccnc2C)on1.Cl (stereo not given),Percent Effect,"30.3 µM, […]",58.57%
Cc1cc(-c2cnc(N3CCOCC3)nc2-c2cccnc2C)on1,Percent Effect,"30.3 µM, […]",-10.3%
Cc1cc(-c2cnc(N3CCCCCC3)nc2-c2cccnc2C)on1,Percent Effect,"30.3 µM, […]",55.42%
Cc1cc(-c2cnc(N3CCC(O)CC3)nc2-c2cccnc2C)on1,Percent Effect,"30.3 µM, […]",-31.41%
Cc1cc(-c2cnc(N3CCCC(C)C3)nc2C(C)C)on1 (stereo not given),Percent Effect,"30.3 µM, […]",-16.22%
Cc1cc(-c2cnc(N3CCNC(=O)C3)nc2-c2cccnc2C)on1,Percent Effect,"30 µM, 30.03 µM",16.74%
Cc1ccc(-c2ccnc(NC(c3ncccc3C)C3CC3)n2)c(C)n1 (stereo not given),Percent Effect,"30 µM, 30.03 µM",-69.26%
CC(=O)N1CCO[C@@H]2CN(Cc3ccccc3F)C[C@@H]2C1.O=C(O)C(F)(F)F,Percent Effect,"30.3 µM, […]",-73.74%
O=C1OCCN1CC(=O)N1C[C@H]2CC[C@@H]1CN(Cc1cscn1)C2,Percent Effect,"30 µM, 30.03 µM",-38.65%
CNc1ccc(C(=O)N(C)Cc2ccc3ccccc3n2)cn1,Percent Effect,"30.3 µM, […]",5.672%
Cn1ccnc1C(=O)N1CCC2(CC1)CC(Oc1cccnc1)CO2.O=C(O)C(F)(F)F (stereo not given),Percent Effect,"30 µM, 30.03 µM",24.28%
COc1ncccc1C(=O)N1CCC2(CC1)CC(OC)CO2.O=C(O)C(F)(F)F (stereo not given),Percent Effect,"30.3 µM, […]",-51.01%
COc1ncccc1C(=O)N1CC[C@]2(C[C@@H](Oc3cccnc3)CO2)C1.O=C(O)C(F)(F)F.O=C(O)C(F)(F)F,Percent Effect,"30 µM, 30.03 µM",55.04%
Cn1ccc(C(=O)NC2CCC23CCN(CC2CCOCC2)CC3)c1.O=C(O)C(F)(F)F (stereo not given),Percent Effect,"30 µM, 30.03 µM",-17.43%
COCCN1CCCn2c(nc(CNS(C)(=O)=O)cc2=O)C1.O=C(O)C(F)(F)F,Percent Effect,"30.3 µM, […]",5.593%
CC(=O)N1N=C(c2ccccc2)OC1C(=O)NCCc1ccc(Cl)cc1 (stereo not given),Percent Effect,"30.3 µM, […]",-41.87%
same,Percent Effect,"10 mM, 10 mM as filed; unlikely as a test dose",-29.49%
CC(=O)N1N=C(c2ccccc2)OC1C(=O)NCCc1ccc(O)cc1 (stereo not given),Percent Effect,"30.3 µM, […]",-23.74%
same,Percent Effect,"10 mM, 10 mM as filed; unlikely as a test dose",-98.13%
CC(=O)N1N=C(c2ccccc2)OC1C(=O)NCCc1ccc(C)cc1 (stereo not given),Percent Effect,"30.3 µM, […]",99.94%
same,Percent Effect,"10 mM, 10 mM as filed; unlikely as a test dose",-45.21%
O=C(Cc1cccc(F)c1)N1CCn2cc(Cn3cccn3)nc2C1.O=C(O)C(F)(F)F,Percent Effect,"30.3 µM, […]",-215.4%
CC(C)c1n[nH]c(C2CN(C(=O)c3ccnc(C4CC4)n3)CCO2)n1 (stereo not given),Percent Effect,10 µM,-44.45%
Cc1nc2c(cc1C(=O)O)CCN(Cc1ccsc1)CC2.O=C(O)C(F)(F)F.O=C(O)C(F)(F)F,Percent Effect,"30.3 µM, […]",-6.304%
Cc1ncc(CN2CCOC(c3ccc(-c4ccccc4F)cn3)C2)s1 (stereo not given),Percent Effect,"30.3 µM, […]",93.67%
Cc1ncc(CN2CCOC(c3ccc(-c4cnn(C)c4)cn3)C2)s1 (stereo not given),Percent Effect,"30.3 µM, […]",-5.677%
Cc1ncc(CN2CCOC(c3ccc(-c4cc[nH]n4)cn3)C2)s1 (stereo not given),Percent Effect,"30.3 µM, […]",-10.46%
O=C(NC[C@]12COC[C@H]1CN(Cc1nccs1)C2)c1ccsc1.O=C(O)C(F)(F)F,Percent Effect,"30 µM, 30.03 µM",-41.51%
CN(C)CCN1CCN(Cc2cccc(C#N)c2)Cc2cccnc21.O=C(O)C(F)(F)F.O=C(O)C(F)(F)F.O=C(O)C(F)(F)F,Percent Effect,"30.3 µM, […]",-65.33%
CN1C(=O)[C@H]2CC[C@@H]1CN(S(=O)(=O)c1ccc(Cl)cc1Cl)C2,Percent Effect,"30 µM, 30.03 µM",13.71%
Cn1cc(C2CCCN2Cc2csc(-c3ccccc3)n2)cn1 (stereo not given),Percent Effect,10 µM,-15.89%
CC(C)c1nc(CN2CCCC2c2cnn(C)c2)cs1 (stereo not given),Percent Effect,10 µM,-7.544%
Cn1cc(C2CCCN2Cc2csc(C(C)(C)C)n2)cn1 (stereo not given),Percent Effect,"30 µM, 30.03 µM",87.76%
COCCn1c(=O)n(C)c(=O)c2ccc(C3CCN(C(C)=O)CC3)nc21,Percent Effect,"30.3 µM, […]",24.28%
Cl.OC[C@H]1CC[C@]2(CC1)CN(Cc1ccsc1)Cc1ccccc1O2,Percent Effect,"30.3 µM, […]",39.16%
CC(C)c1nccc(CN2CCCC(O)(CN3CCCC3)C2)n1 (stereo not given),Percent Effect,"30 µM, 30.03 µM",17.13%
CC(C)c1nccc(CN2CCC(O)(CN3CCCCC3)C2)n1 (stereo not given),Percent Effect,"30 µM, 30.03 µM",67.93%
CC(C)c1nccc(CN2CCCC(O)(CN(C)C)C2)n1 (stereo not given),Percent Effect,"30 µM, 30.03 µM",-2.317%
CCCSc1ncc(CN(C)CCN2CCCCC2)cn1.O=C(O)CC(O)(CC(=O)O)C(=O)O,Percent Effect,"30.3 µM, […]",2.471%
Cc1cccc(Nc2cc(C3CCCN(CC(N)=O)C3)ccn2)n1.O=CO.O=CO (stereo not given),Percent Effect,"30.3 µM, […]",-0.9423%
Cc1ccccc1N1CCCN(CC2(O)CCCNC2)CC1 (stereo not given),Percent Effect,"30 µM, 30.03 µM",24.63%
CCOc1ccccc1N1CCN(CC2(O)CCCNC2)CC1 (stereo not given),Percent Effect,"30 µM, 30.03 µM",-24.1%
Cc1ccc(C)c(N2CCN(CC3(O)CCNC3)CC2)c1 (stereo not given),Percent Effect,"30 µM, 30.03 µM",106.8%
Cn1cccc1C(=O)N1CCC2(CC1)CN(c1ccsc1)C(=O)CO2,Percent Effect,"30.3 µM, […]",-133.6%
COc1ccc(CN2CCO[C@H]3[C@H](OCCN4CCCC4)CC[C@@H]32)cc1.O=C(O)C(F)(F)F.O=C(O)C(F)(F)F,Percent Effect,"30.3 µM, […]",-2.76%
Cc1nn(C)cc1CN1CCc2c(nc(-c3ccccn3)[nH]c2=O)C1,Percent Effect,"30.3 µM, […]",3.808%
Cn1cc(CN2CCc3c(nc(-c4ccccn4)[nH]c3=O)C2)cn1,Percent Effect,"30 µM, 30.03 µM",19.69%
